From PubChem BioAssay (NCI)
This is part of a sample that, as a whole, favours compounds with a hit. Of some 79,000 tested, about 15% had one in any assay. Values without a mark were called inactive. Rule as the data show it: active = growth inhibition above about 70%; inactive = the rest. Where a SMILES comes first, the peptide text is derived from it. The star is where a group is joined. Cbz = O=C(OCc1ccccc1)*

Assay: NCI Yeast Anticancer Drug Screen. Data for the cln2 rad14 strain (AID 165);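 also: 0% = growth equal to vehicle treated cultures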
Details: S. cerevisiae cln2 rad14 strain, at 50.0 µM, active compounds read high
How it was run: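 Each compound was tested on cln2 rad14 yeast. Inhibition of growth was calculated against vehicle-exposed controls.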
`O=C(O)C(CO)NC(=O)C1CCCN1C(=O)OCc1ccccc1` (stereo not drawn) (Cbz-Pro-Ser-OH; configuration not given here) showed a growth inhibition of -1%. Work on `CCC(=O)N1NC(=O)C(CC)(CC)C1=O` yielded a growth inhibition of 10.7%. With `O=C(Nc1ccccn1)c1ccc([N+](=O)[O-])cc1` the growth inhibition was 5.45%. `CC(CC(=O)O)C(C)C(=O)O` (stereo not given) gave a growth inhibition of -7.7%. For `OCC1CCCCCCCCCC1`, the growth inhibition was 25.1%. In the case of `O=[N+]([O-])c1ccc(/C(=N/Nc2ccccc2)c2ccc(Cl)cc2)cc1`, the growth inhibition is reported as -14.1%. With `CCn1c(=O)c2[nH]c(Cl)nc2n(CC(C)Cl)c1=O` (stereo not given) the growth inhibition was 17.8%. Molecule `CCCCNc1c(C(=O)N2CCCCC2)cnc2c1cnn2CC` has a growth inhibition of -13.9%. `CCOC(=O)c1n[nH]c(C)c1C/C(=N/O)c1ccccc1` gave a growth inhibition of -14.9%. Work on `C/C=C/C=C/c1nc(C#N)c(N)o1` yielded a growth inhibition of 12.7%. `O=C(NCCCCCCNC(=O)Nc1cccc2ccccc12)Nc1cccc2ccccc12` gave a growth inhibition of -7.75%. For `CC(C)(C)C1CCC2c3c([nH]c4ccccc34)C3C(=O)N(c4ccccc4[N+](=O)[O-])C(=O)C3C2C1` (stereo not given), the growth inhibition was 4.8%. `Clc1ccccc1C(N1CCCCC1)N1CCCCC1` gave a growth inhibition of 13.5%. For `CC(=O)Nc1ccc(S(=O)(=O)SC(F)(F)F)cc1`, the growth inhibition was 24.7%. Work on `CCCCCCCCCCCCCCCOc1cc(OC)ccc1-c1nnc(SC)s1` yielded a growth inhibition of -3.05%. For `CCOC(=O)Oc1ccc(C(=O)NCCC(C)C)cc1OCC`, the growth inhibition was -69.2%. `c1ccc(C(N2CCNCC2)N2CCNCC2)cc1` gave a growth inhibition of -3.6%. In the case of `CCCC(=O)Nc1cn(COC)c(C(=O)N2C[C@H]3C[C@@]34C2=CC(=O)c2[nH]cc(C)c24)n1`, the growth inhibition is reported as 19.9%. For `O=C(O)c1ccccc1C(=O)c1ccc(Br)cc1`, the growth inhibition was 14.6%. `C=C1CC[N+]2(CCCCCC)CCCC12` (stereo not given) gave a growth inhibition of -1.4%. Molecule `COc1ccc2ncc(COC(=O)NC3CCCCC3)c(COC(=O)NC3CCCCC3)c2c1` has a growth inhibition of -0.6%. Molecule `BrCCCOc1ccccc1` has a growth inhibition of -2.9%. In the case of `CCN(CC)C(=O)c1cccc2c1OCO2`, the growth inhibition is reported as 0.25%. In the case of `CC(=O)Oc1ccccc1Cl`, the growth inhibition is reported as 13.3%. Work on `O=C(O)c1ccc(O)cc1` yielded a growth inhibition of 2.45%. With `CCOC(=O)NC(=O)c1cn(C2OC(CO)C(O)C2O)c(=O)[nH]c1=O` (stereo not given) the growth inhibition was -5.9%. For `CCNC(=S)OC1CCC2(C)C(=CCC3C2CCC2(C)C(C(C)CCC(CC)C(C)C)CCC32)C1` (stereo not given), the growth inhibition was -24.4%. In the case of `O=C(O)CCC(C(=O)O)N(Cc1ccccc1)Cc1ccccc1` (stereo not given), the growth inhibition is reported as 1%. With `Fc1ccc(-c2nc3ccccc3[nH]2)cc1` the growth inhibition was -8.4%. Work on `Cc1ccc(S(=O)(=O)NCCN)cc1` yielded a growth inhibition of -19.5%. Molecule `N/C(=N\c1nc(N)cc(N)n1)Nc1ccc(S(N)(=O)=O)cc1` has a growth inhibition of -32.2%. For `O=C(O)CNC(=O)OCc1ccccc1`, the growth inhibition was -45.8%. For `CCCOC(=O)O[C@H]1CC[C@@]2(C)C(=CC[C@H]3[C@@H]4CC[C@H]([C@H](C)CCCC(C)C)[C@@]4(C)CC[C@@H]32)C1`, the growth inhibition was 3.9%. Molecule `c1ccc(-c2cc3nc4ccccc4nc3o2)cc1` has a growth inhibition of 1.6%. Molecule `N#Cc1nc(-c2ccco2)oc1N` has a growth inhibition of 3%. In the case of `O=c1c2c3c(sc2nc2n1N=CN(c1ccc(Cl)cc1)C2)CCCC3`, the growth inhibition is reported as -5.45%. With `Cc1cc2c(c(N)c1C)C(=O)c1ccccc1C2=O` the growth inhibition was 10.9%. Molecule `COC1=CC(=O)N(C)C(O)C1(C#N)OC1OC(CO)C(O)C(O)C1O` (stereo not given) has a growth inhibition of 18.6%. `CC(=O)N1C(NN(C)C)CCN1c1ccccc1` (stereo not given) showed a growth inhibition of -4.75%. `O=S1(=O)CC(N2CCCCC2)C2=C(O1)c1ccccc1N(c1ccccc1)C2` (stereo not given) gave a growth inhibition of 16.9%.

Assay: NCI Yeast Anticancer Drug Screen. Data for the mlh1 rad18 strain (AID 175)
Details: S. cerevisiae mlh1 rad18 strain growth inhibition; at 50.0 µM; active compounds read high
How it was run: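 Vehicle-treated cultures served as the reference for growth inhibition in a yeast strain carrying DNA damage repair alterations exposed to each compound.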
`O=C(O)C(CO)NC(=O)C1CCCN1C(=O)OCc1ccccc1` (stereo not drawn) (Cbz-Pro-Ser-OH; configuration not given here) gave a growth inhibition of -18%. Molecule `CCC(=O)N1NC(=O)C(CC)(CC)C1=O` has a growth inhibition of -35.6%. For `O=C(Nc1ccccn1)c1ccc([N+](=O)[O-])cc1`, the growth inhibition was -2.4%. In the case of `CC(CC(=O)O)C(C)C(=O)O` (stereo not given), the growth inhibition is reported as -13.4%. For `OCC1CCCCCCCCCC1`, the growth inhibition was 44.5%. In the case of `O=[N+]([O-])c1ccc(/C(=N/Nc2ccccc2)c2ccc(Cl)cc2)cc1`, the growth inhibition is reported as 4.1%. `CCn1c(=O)c2[nH]c(Cl)nc2n(CC(C)Cl)c1=O` (stereo not given) gave a growth inhibition of 19.1%. `CCCCNc1c(C(=O)N2CCCCC2)cnc2c1cnn2CC` gave a growth inhibition of 1.05%. With `CCOC(=O)c1n[nH]c(C)c1C/C(=N/O)c1ccccc1` the growth inhibition was -35.9%. `C/C=C/C=C/c1nc(C#N)c(N)o1` gave a growth inhibition of -3.55%. Molecule `O=C(NCCCCCCNC(=O)Nc1cccc2ccccc12)Nc1cccc2ccccc12` has a growth inhibition of -13.6%. `CC(C)(C)C1CCC2c3c([nH]c4ccccc34)C3C(=O)N(c4ccccc4[N+](=O)[O-])C(=O)C3C2C1` (stereo not given) showed a growth inhibition of -26.6%. With `Clc1ccccc1C(N1CCCCC1)N1CCCCC1` the growth inhibition was 28.1%. With `CC(=O)Nc1ccc(S(=O)(=O)SC(F)(F)F)cc1` the growth inhibition was 13.7%. In the case of `CCCCCCCCCCCCCCCOc1cc(OC)ccc1-c1nnc(SC)s1`, the growth inhibition is reported as -5.7%. Work on `CCOC(=O)Oc1ccc(C(=O)NCCC(C)C)cc1OCC` yielded a growth inhibition of -6.8%. `c1ccc(C(N2CCNCC2)N2CCNCC2)cc1` gave a growth inhibition of 17%. Work on `CCCC(=O)Nc1cn(COC)c(C(=O)N2C[C@H]3C[C@@]34C2=CC(=O)c2[nH]cc(C)c24)n1` yielded a growth inhibition of 58.8%. `O=C(O)c1ccccc1C(=O)c1ccc(Br)cc1` gave a growth inhibition of 10.1%. Work on `C=C1CC[N+]2(CCCCCC)CCCC12` (stereo not given) yielded a growth inhibition of 21.6%. For `COc1ccc2ncc(COC(=O)NC3CCCCC3)c(COC(=O)NC3CCCCC3)c2c1`, the growth inhibition was 22.5%. Molecule `BrCCCOc1ccccc1` has a growth inhibition of 0.7%. With `CCN(CC)C(=O)c1cccc2c1OCO2` the growth inhibition was -9.6%. For `CC(=O)Oc1ccccc1Cl`, the growth inhibition was 16.8%. Molecule `O=C(O)c1ccc(O)cc1` has a growth inhibition of 21.9%. `CCOC(=O)NC(=O)c1cn(C2OC(CO)C(O)C2O)c(=O)[nH]c1=O` (stereo not given) gave a growth inhibition of 44.5%. Molecule `CCNC(=S)OC1CCC2(C)C(=CCC3C2CCC2(C)C(C(C)CCC(CC)C(C)C)CCC32)C1` (stereo not given) has a growth inhibition of -23.8%. `O=C(O)CCC(C(=O)O)N(Cc1ccccc1)Cc1ccccc1` (stereo not given) showed a growth inhibition of 5.9%. `Fc1ccc(-c2nc3ccccc3[nH]2)cc1` showed a growth inhibition of -7.05%. In the case of `Cc1ccc(S(=O)(=O)NCCN)cc1`, the growth inhibition is reported as -3.3%. Molecule `N/C(=N\c1nc(N)cc(N)n1)Nc1ccc(S(N)(=O)=O)cc1` has a growth inhibition of -4.15%. In the case of `O=C(O)CNC(=O)OCc1ccccc1`, the growth inhibition is reported as -19.4%. For `CCCOC(=O)O[C@H]1CC[C@@]2(C)C(=CC[C@H]3[C@@H]4CC[C@H]([C@H](C)CCCC(C)C)[C@@]4(C)CC[C@@H]32)C1`, the growth inhibition was -34.4%. `c1ccc(-c2cc3nc4ccccc4nc3o2)cc1` showed a growth inhibition of -4.4%. In the case of `N#Cc1nc(-c2ccco2)oc1N`, the growth inhibition is reported as -5.8%. In the case of `O=c1c2c3c(sc2nc2n1N=CN(c1ccc(Cl)cc1)C2)CCCC3`, the growth inhibition is reported as -32%. In the case of `Cc1cc2c(c(N)c1C)C(=O)c1ccccc1C2=O`, the growth inhibition is reported as 6.7%. With `COC1=CC(=O)N(C)C(O)C1(C#N)OC1OC(CO)C(O)C(O)C1O` (stereo not given) the growth inhibition was -40.9%. Molecule `CC(=O)N1C(NN(C)C)CCN1c1ccccc1` (stereo not given) has a growth inhibition of 2.95%. Work on `O=S1(=O)CC(N2CCCCC2)C2=C(O1)c1ccccc1N(c1ccccc1)C2` (stereo not given) yielded a growth inhibition of -26.1%.
